Assay outcomes as filed in PubChem BioAssay.
PP5 inh: inhibitors of human protein phosphatase 5 (PP5); P53041; purified PP5c, OMFP substrate fluorescence; inhibition, % at 6.7 µM; 320,000 tested, 0.18% active;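 active means inhibition above the campaign's mean inhibition across all tested compounds plus 3 SD, cut at about 9.5% in these data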;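 further: 0% = DMSO only and 100% = 100 µM cantharidin control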
KLK7 zymogen act: proKLK7 (human) activation, primary screen | P49862 | purified proKLK7, EDANS-DABCYL substrate fluorescence; 100% is mature enzyme control, 0% vehicle | activation, % at 7 µM | 370,000 tested, 0.9% active | AID 652039;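 active means activation above the mean of all tested compounds plus 3 SD, computed per campaign excluding outliers beyond control limits, cut at about 13% in these data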
Target sequence (P49862 whole entry, looked up): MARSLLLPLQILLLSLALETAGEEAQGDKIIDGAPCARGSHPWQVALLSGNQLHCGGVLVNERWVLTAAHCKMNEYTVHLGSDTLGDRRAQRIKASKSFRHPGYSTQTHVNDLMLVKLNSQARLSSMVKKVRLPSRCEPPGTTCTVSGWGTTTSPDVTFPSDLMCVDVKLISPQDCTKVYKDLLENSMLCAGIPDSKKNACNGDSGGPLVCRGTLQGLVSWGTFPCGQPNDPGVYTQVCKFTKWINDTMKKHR
PG9 binder: binds the HIV-1 gp120 antibody PG9; 360,000 tested, 0.43% active; inhibition, % at 6.7 µM; AID 624416; TR-FRET gp120-PG9 antibody binding; in the data active means inhibition above about 8.5%
Rev-erbA mod: modulates human Rev-erb alpha binding to DNA | P20393 | Rev-erbα–FITC-DNA binding, fluorescence polarization, 90 min | activity, % at 10 µM | 370,000 tested, 0.79% active;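 active means activity above about 14%, limit read from the data; passing the limit was not always enough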;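 further: 0% = DMSO wells with 35 nM protein and 100% = DMSO wells with 750 nM protein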
PP1 inh: PP1-alpha (human) inhibition in PP5 counter-screen. P62136. purified PP1alpha, OMFP fluorescence. inhibition, % at 6.7 µM. 320,000 tested, 0.9% active;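 active means inhibition above the mean inhibition of all tested compounds plus 3 SD, computed separately for each screening campaign, cut at about 15% in these data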
GASC-1 inh: human JMJD2C demethylase inhibition. inhibition, % at 2.35 µM. GST-JMJD2C(1-420) H3K9me3 demethylation, DELFIA europium. 330,000 tested, 0.069% active. Q9H3R0. AID 2099;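 active means more than half of a compound's replicate wells show inhibition beyond 50%, single wells judged on their own value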;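 further: signal counts dimethyl H3K9 product captured on neutravidin plate; 0% = median of DMSO wells and 100% = 0.3 times that DMSO median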
KLK7 act conf: proKLK7 activation, confirmation; shares compounds with KLK7 zymogen act; purified proKLK7, EDANS-DABCYL substrate fluorescence; scaled: vehicle 0, mature enzyme 100; activation, % at 7 µM; 3,200 tested, 68% active;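 active means activation, as change over the incubation, above the mean of all tested compounds plus 3 SD, cut at about 13% in these data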
EDANS-DABCYL int: fluorescence interference counter-screen for KLK7 activators | shares compounds with KLK7 zymogen act | EDANS-DABCYL substrate fluorescence interference, no enzyme, 4 h; solvent 0%, active enzyme control 100% | activation, % at 7 µM | 3,200 tested, 80% active | AID 686952;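 active means activation above the all-compound mean plus 3 SD, ignoring values outside control-based bounds, cut at about 4.8% in these data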;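 further: value is the 4 h activation minus the activation read at time zero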
K7 EDANS ctr: optically interferes with EDANS-DABCYL fluorescence, kallikrein-7 activator counter-screen | shares compounds with KLK7 zymogen act | EDANS-DABCYL peptide fluorescence interference, no enzyme | EC50, µM | 250 tested, 20% active | AID 720493;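 active means compounds that raise the fluorescence signal in this interference counterscreen, with EC50 at or below 10 µM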;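 further: intact quenched peptide substrate alone read at 355 nm excitation and 520 nm emission; signal is fluorescence gain from T0 to T4 after four hours at room temperature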
* hit, by the source's call; x = no result shown. Most compounds without a hit are left out; they make up all but 2.8% or so of the library.

SMILES	PP5 inh	KLK7 zymogen act	PG9 binder	Rev-erbA mod	PP1 inh	GASC-1 inh	KLK7 act conf	EDANS-DABCYL int	others
Cc1c(O)ccc2c(CC(=O)N[C@@H](Cc3ccccc3)C(=O)O)cc(=O)oc12	x	36*	0	-9	x	2	65*	61*
CCOP(=O)(OCC)/C(C#N)=C/c1cc(OC)ccc1OC	x	42*	1	5	x	1	39*	39*
CC1Cc2ccccc2N1CC(=O)c1c(N)n(Cc2ccccc2)c(=O)n(C)c1=O (centres undefined)	2	0	0	2	7	0	x	x
COc1ccc(/C=C/C(O)=C2/C(=O)NC3(C)CC2c2ccccc2O3)c(OC)c1OC (centres undefined)	3	15*	1	2	7	1	15*	10*	K7 EDANS ctr=>70
CCc1ccc(C2=CC(c3cc(Br)ccc3F)n3ncnc3N2)cc1 (centres undefined)	3	13*	0	-1	4	-13	4	4.9*
O=C(Cc1cccs1)N[C@H]1C(=O)N2C(C(=O)O)=C(C[n+]3ccccc3)CSC12 (some centres undefined)	x	x	x	-1	x	x	x	x
C[C@H](O)[C@@H]1C(=O)N2CCc3c([nH]c4ccccc34)[C@@H]2C[C@@H]1N(C)C(=O)c1cc(Cl)cc(Cl)c1	x	47*	0	7	x	x	15*	12*	K7 EDANS ctr=>23
CCOC(=O)[C@@]12CCC3=C1N(CCC3)C(=O)[C@H](CC(=O)N1CCCC1)C2	x	0	x	3	x	x	x	x
CC(=O)OCC(=O)[C@@]1(O)CCC2C3CCC4=CC(=O)C=C[C@]4(C)[C@@]3(Cl)[C@@H](Cl)C[C@@]21C (some centres undefined)	x	x	x	-3	x	x	x	x
CS(=O)(=O)NN1C(=O)c2ccccc2NC1c1cc2ccccc2nc1Cl (centres undefined)	-2	0	0	0	0	9	x	x
CCCOc1ccc2cc(-c3ccccn3)c(=O)oc2c1	2	25*	-1	-2	-2	1	55*	67*
O=C(NC1CCCC1)c1cc2c(=O)n3ccccc3nc2s1	1	61*	0	-8	-4	-4	75*	66*
COc1cccc(NC(=O)Nc2nc(SC)ns2)c1	2	0	-2	3	2	-1	x	x
COC(=O)[C@]12C[C@H](CC(=O)N3CCN(C(=O)C4CC4)CC3)C(=O)N(Cc3ccc(Cl)cc3Cl)C1=C[C@H](C(C)C)O[C@@H]2C1CC1	x	1	x	2	x	x	x	x
O=C1c2ccccc2NC(c2cccc(O)c2)N1NS(=O)(=O)c1ccccc1 (centres undefined)	-2	20*	-1	3	-1	-20	7	6.5*
Cc1cc(C)cc(Oc2coc3cc(OC(=O)c4cccs4)ccc3c2=O)c1	4	14*	1	3	-1	-3	24*	17*	K7 EDANS ctr=>69
OCCN1CCN(c2nc3ccccc3nc2-c2ccccc2)CC1	2	6	-2	-2	-2	1	x	x
CN(C(=O)c1cccnc1)c1nnc(-c2cnccn2)s1	2	42*	2	3	-5	7	33*	34*
Cc1cc(=O)oc2cc(OC(=O)c3ccccc3)ccc12	3	117*	0	-4	1	5	519*	377*
Cc1ccc(C(=O)C2CCN(CC(=O)NC(C)C)CC2)cc1	x	0	x	-2	x	x	x	x
CC(C)(C)CC(C)(C)Nc1c(-c2ccc(O)cc2)nc2cnccn12	2	39*	2	4	8	-1	-118	-104
Cc1nc2nc(-c3ccccc3)cn2nc1C	2	64*	1	-6	-3	1	70*	72*
CCN(C(=O)CSc1cc(-c2ccccc2)c2ccc(OC)cc2n1)C1CCS(=O)(=O)C1 (centres undefined)	4	-5	2	-3	6	0	x	x
Cc1cc(=O)oc2c3c(cc(OCC(=O)NC(C)C)c12)OC(C)(C)CC3	x	23*	0	3	x	2	47*	63*
